# Experimental data published in PubChem BioAssay AID2685 (National Center for Advancing Translational Sciences (NCATS), 2010).
# Among all 320,000 compounds or so, about 2,100 (0.66%) were called active. About 53% were inconclusive and are not listed. Calls follow the shape of the dose curve; as a rule, active = well fitted inhibition curve with a large enough effect in the signal ratio, with a control signal flat (not every such curve was filed as active); inconclusive = small, poorly fitted or top-dose-only effect, or effect the other way, or a change in a side signal; inactive = flat fitted curve, though single readings scatter; the % refers to the signal ratio. The sample as a whole holds a higher share of actives than the screen did.
# Experiment: qHTS Assay for Lipid Storage Modulators in Drosophila S3 Cells;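 as to cell number change: cells counted by Cell Tracker Red CMTPX staining in the red channel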; as to lipid storage change, negative = inhibition: % is scaled to controls: 0 for no effect and ±100 for the full control effect
# Conditions: BODIPY lipid droplet fluorescence, 18-24 h, cells fed with added oleic acid; cell number change: measured here: cell count max response; series mostly up to 46.1 µM
# Method in brief: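 Drosophila S3 cells got compounds at several concentrations plus oleic acid (400 uM solution). Laser-scanning cytometry with 488 nm excitation read lipid droplets at 500-530 nm and cells at 575-640 nm. Percent activity was relative to 20 uM Triacsin C.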
# Potency is read from the fitted curve at half-maximal effect.
SMILES,Potency,cell number change,"lipid storage change, negative = inhibition"
CCN1CCCC1CNCc1ccc(Cl)cc1Cl (stereo not given),7.31 µM (active),-167%,–
O=C(Nc1c2c(nn1-c1ccc(F)cc1)CS(=O)(=O)C2)c1ccc(S(=O)(=O)N2CCOCC2)cc1,inactive,-2.12%,–
CCCNC(=O)Cn1cnc2sc(C(=O)N3CCN(CCC)CC3)c(C)c2c1=O,32.6 µM (active),-2.16%,–
Cc1ccsc1C(=O)Nc1ccc2c(c1)OCCO2,inactive,–,–
O=C(CSc1nnc(-c2ccncc2)n1-c1ccccc1)Nc1ccc(C(=O)O)cc1,inactive,4.34%,–
COc1ccc(Nc2ccc([N+](=O)[O-])cn2)cn1,16.4 µM (active),-5.41%,–
COc1ccc(NC(=O)C2CC(c3ccccc3O)=NO2)cc1OC (stereo not given),inactive,–,–
CCOC(=O)N1CCN(C(=O)CN(c2ccccc2OC)S(=O)(=O)c2ccc(C)cc2)CC1,inactive,–,–
CC(C)n1cnnc1SCC(=O)Nc1cccc(S(=O)(=O)N(C)c2ccccc2)c1,inactive,-11.3%,–
O=C(Nc1cccc(O)c1)c1ccccc1,inactive,–,–
Cc1cc(NC(=O)c2ocnc2C)no1,inactive,-15.2%,–
CCCCOC(=O)Nc1nnc(COc2ccccc2)s1,inactive,-19.4%,–
C=CCOc1ccccc1CN(CCc1ccccc1)C(=O)c1cccc(S(C)(=O)=O)c1,4.11 µM (active),1.8%,–
COC(=O)c1ccccc1NC(=O)c1nc(S(=O)(=O)Cc2ccccc2)ncc1Cl,inactive,-21.2%,–
O=C(O)CCc1ccc(-c2ccc(F)cc2)n1Cc1ccco1,inactive,-0.476%,–
COc1cc2c(cc1OC)C(c1ccc3c(c1)OCO3)C1=C(CC(C)(C)CC1=O)N2 (stereo not given),inactive,-17.2%,–
Cc1ccccc1NC(=O)c1sc(Cl)nc1C,inactive,–,–
Cc1cc(C)c(OCC(=O)Nc2nc(-c3ccccn3)cs2)c(C)c1,inactive,1.77%,–
O=C(OCC#CCSc1nnc(-c2ccccc2)o1)c1cccs1,inactive,-0.992%,–
CN1CCN(C(=O)/C=C/c2ccc([N+](=O)[O-])cc2)CC1,inactive,-5.05%,–
Cc1cc(NC(=O)CCN2C(=O)/C(=C\c3ccccc3)SC2=S)no1,inactive,-8.06%,–
COc1ccc(-n2cccc2/C=C2\C(=N)N3N=C(c4ccco4)SC3=NC2=O)cc1,inactive,-5.47%,–

SMILES,Potency,cell number change,"lipid storage change, negative = inhibition"
Cc1ccc(CNC(=O)COC(=O)c2ccc(S(=O)(=O)NCc3ccco3)cc2)cc1,inactive,-0.995%,–
CCn1cc(C(=O)NCCN(CC(C)C)CC(C)C)c(=O)c2cc(S(=O)(=O)N3CCOCC3)ccc21,7.31 µM (active),0.403%,–
O=C(C1=C(O)C(=O)N(CC2CCCO2)C1c1cccc(O)c1)c1ccco1 (stereo not given),inactive,-19.7%,–
O=C(CCCc1ccccc1)NCCc1ccccc1,inactive,1.1%,–
Cc1ccc(Cl)cc1NC(=O)CNC(=O)N1CC(=O)Nc2ccccc21,inactive,-12.7%,–
O=C1C(Cc2ccc(O)cc2)NC(=S)N1C1CCCCC1 (stereo not given),inactive,9.32%,–
O=C(O)CC(NC(=O)c1ccco1)c1ccco1 (stereo not given),inactive,3.18%,–
Cc1c(N=C/C=C/c2ccccc2)cnn1C,inactive,0.211%,–
CC(=O)C(=Nc1ccccc1Cl)NNc1ccc(Cl)cc1,23.1 µM (active),-39.5%,–
O=C(CSc1nc2ccccc2s1)Nc1ccc(Cl)c(C(=O)O)c1,inactive,18.4%,–
COc1ccc(NC(=O)c2ccc3c(=O)n(CC4CCCO4)c(=S)[nH]c3c2)c(OC)c1 (stereo not given),inactive,0.833%,–
CCC(C)(C)NC(=O)C(c1ccc(OC)cc1)N(C(=O)CCC(=O)Nc1cc(C)on1)C1CC1 (stereo not given),inactive,-1.32%,–
CCN1c2ccc(S(=O)(=O)N3CCOCC3)cc2N(Cc2ccc(OC)cc2)C1C (stereo not given),inactive,13.6%,–
CN(C)c1ccc(/C=C/C(=O)c2cc(Cl)ccc2O)cc1,4.11 µM (active),-22.6%,–
COc1ccccc1CNS(=O)(=O)c1ccc2c(c1)CC(C)N2C(=O)C1CCC1 (stereo not given),5.17 µM (active),-14.7%,–
CCOc1ccc(NC(=O)CN2C(=O)C3CCCN3C2=O)cc1 (stereo not given),inactive,–,–
Cc1noc(C)c1COC(=O)c1csc2c1CCCC2,inactive,–,–
CC1CCCCC1NC(=O)CN1C(=O)COc2ccccc21 (stereo not given),inactive,-0.697%,–
Cc1cccc(/C=C2\Sc3ccc(C(=O)N4CCC(C)CC4)cc3N(C)C2=O)c1,inactive,–,–
CC1(C)CC(=O)CC(C)(C)N1OC(=O)c1ccccn1,32.6 µM (active),–,–
C/C(=N\NC(=O)c1c(C)nc2ccccn12)c1ccc(O)cc1O,5.8 µM (active),6.25%,–
CCS(=O)(=O)N1CCC(C(=O)NCc2ccc(OC)cc2OC)CC1,inactive,16%,–

SMILES,Potency,cell number change,"lipid storage change, negative = inhibition"
Cc1nc(N/N=C/c2ccccn2)sc1C,inactive,-10.6%,–
O=C(CCC(=O)N1CCOc2ccccc21)Nc1cc(F)ccc1F,inactive,-2.02%,–
O=C(CCC(=O)c1ccc(Cl)cc1)NCc1ccccc1,inactive,-20.1%,–
Cc1cc(C)nc(SCc2ccc([N+](=O)[O-])cc2)n1,inactive,-8.5%,–
N#Cc1c(-c2ccco2)cc(-c2ccccc2)[nH]c1=O,inactive,–,–
Cc1ccccc1OCc1ccc(C(=O)N2CC(C)OC(C)C2)o1 (stereo not given),32.6 µM (active),14.8%,–
O=C(N/C(=C/c1cccnc1)C(=O)N1CCOCC1)c1ccco1,inactive,0.681%,–
CC(C)CC(NC(=O)c1ccccc1)C(=O)OCC(=O)Nc1ccc(Br)cn1 (stereo not given),inactive,–,–
O=C(C1CCN(S(=O)(=O)c2cnc[nH]2)CC1)N1CCN(Cc2ccc3c(c2)OCO3)CC1,5.8 µM (active),1.49%,–
CN(C)CCCNS(=O)(=O)c1ccc(N2CCN(Cc3ccc4c(c3)OCO4)CC2)c([N+](=O)[O-])c1,inactive,-3.81%,–
O=C(NC1CCN(C(=O)Nc2ccc(F)cc2)CC1)c1ccccc1F,6.51 µM (active),–,–
Cn1nc([N+](=O)[O-])nc1Sc1ccc(Cl)cc1,inactive,9.49%,–
COCCNC(=O)CN(Cc1ccc(Cl)cc1)S(C)(=O)=O,23.1 µM (active),-6.66%,–
O=C(NCc1ccc2[nH]c3c(c2c1)CCCC3)c1ccc(S(=O)(=O)N2CCCCC2)cc1,inactive,-10.5%,–
O=C(NCCc1c[nH]c2ccccc12)C(=O)NCC(c1ccco1)N1CCN(c2ccccc2)CC1 (stereo not given),inactive,-12.5%,–
CCOc1ccccc1C(=O)NC(CO)C(=O)O (stereo not given),20.6 µM (active),-20.4%,–
Cc1ccc(S(=O)(=O)CCSc2ccc(C(F)(F)F)cn2)cc1,inactive,21.4%,–
Cc1ccc(NC(=O)CSCC(=O)N2CCN(Cc3ccc4c(c3)OCO4)CC2)cc1,inactive,21.6%,–
Cc1c(OCC(=O)NCC2CCC(C(=O)O)CC2)ccc2c(-c3ccccc3)cc(=O)oc12 (stereo not given),inactive,0.647%,–
COc1ccc(CC(=O)N/N=C(\C)CC(=O)Nc2ccc3c(c2)OCCO3)cc1OC,inactive,-9.52%,–
COc1cc(OC)cc(-c2c(-c3cccs3)c3cc(-c4ccc(N(C)C)nc4)ccc3n2C)c1,inactive,14.6%,–
COc1ccc(/C=C2\SC(=S)N(CCCC(=O)N3CCN(C)CC3)C2=O)cc1,inactive,-9.52%,–

SMILES,Potency,cell number change,"lipid storage change, negative = inhibition"
O=C(CCNS(=O)(=O)c1ccccc1F)N1CCN(Cc2ccccc2)CC1,inactive,–,–
COc1ccc(NC(=O)C2C3C=CC4(O3)C2C(=O)N(CCN2CCCCC2)C4C(=O)NC2CCCC(C)C2C)cc1 (stereo not given),0.92 µM (active),27%,–
Cc1ccc(S(=O)(=O)Nc2cccc(-c3ccc4nncn4n3)c2)cc1,–,–,-0.542% [at 0.0737 µM] (inactive)
COc1cc(S(=O)(=O)N2CCC(c3nc4ccccc4s3)CC2)ccc1S(=O)(=O)N1CC(C)CC(C)C1 (stereo not given),inactive,0.159%,–
Cc1cc(NC(=O)COC(=O)c2ccccc2[N+](=O)[O-])no1,inactive,-0.913%,–
O=S(=O)(c1ccc(OCc2ccc(Br)cc2)cc1)N1CCOCC1,inactive,-10.6%,–
CC(C)CC(OC(=O)c1nsc(Cl)c1Cl)C(=O)NCc1cccs1 (stereo not given),inactive,-3.42%,–
Cc1ccc(S(=O)(=O)C(CCC(=O)N2CCOCC2)S(=O)(=O)c2ccc(C)cc2)cc1,inactive,-12.5%,–
Cc1ccc(NC(=O)c2cccs2)cc1,inactive,20.8%,–
O=C(CN1CCCCCC1)Nc1cccc(NC(=O)CN2CCCCCC2)c1,inactive,-11.3%,–
Cc1ccc(NC2SC(=O)N(CC(=O)O)C2=O)cc1 (stereo not given),23.1 µM (active),-7.73%,–
O=C(Nc1cc(C(=O)N2CCN(c3ccccc3O)CC2)ccc1Cl)c1cccs1,inactive,5.21%,–
O=C(CSc1ncnc2c1nnn2Cc1ccccc1)NC1CCCCC1,inactive,-19.4%,–
CCc1cc(=O)oc2c3c(cc(OCC(=O)NCCC(=O)O)c12)OC(C)(C)CC3,inactive,4.77%,–
CC(C)N(Cc1ccccc1)S(=O)(=O)c1cccs1,inactive,–,–
O=C(CS(=O)(=O)c1ccccc1)N1CCCCC1,inactive,17.3%,–
CC(=O)NN1C(=O)c2ccccc2NC1c1cccc([N+](=O)[O-])c1 (stereo not given),inactive,-1.27%,–
CC1(C)CC(C(CC(=O)Nc2nccs2)c2ccccc2)CCO1 (stereo not given),inactive,-3.73%,–
Cn1c(=O)c2c(nc(SCc3ccccn3)n2C)n(C)c1=O,inactive,-19.6%,–
